Source: PubChem BioAssay
Sm TGR block: qHTS Assay for the Inhibitors of Schistosoma Mansoni Peroxiredoxins; Schistosoma mansoni thioredoxin glutathione reductase (TGR), Q962Y6; purified TGR, DTNB reduction, TNB absorbance 405 nm; Potency, µM (highest dose often 114 µM), for inactives: at the top dose activity change, negative = inhibition, hits mostly inhibitors; hit rate 3% among 360,000; AID 485364, 2010; further: on the % scale 0 is the no-effect control and ±100 the full control effect; nearly all actives have a fitted effect of over 60% in size
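First, TGR (20 nM dispensed) and NADPH were mixed with compound. Second, a 15 min room-temperature incubation followed. Third, further NADPH and then DTNB were added to start the reaction. Finally, TNB absorbance was monitored kinetically.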
AmpC detergent: qHTS Inhibitors of AmpC Beta-Lactamase (assay with detergent); hit rate 0.041% among 370,000; P00811; Potency, µM (series often up to 114 µM), inactives show at the top dose activity change, negative = inhibition, actives largely listed as inhibitors; AID 485294, 2010; AmpC hydrolysis of nitrocefin, absorbance 480 nm, 0.01% Triton;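 further: 0% = no-compound wells and -100% = no-enzyme wells; nearly all actives have a fitted effect of over 25% in size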
Target sequence (P00811 whole entry, looked up): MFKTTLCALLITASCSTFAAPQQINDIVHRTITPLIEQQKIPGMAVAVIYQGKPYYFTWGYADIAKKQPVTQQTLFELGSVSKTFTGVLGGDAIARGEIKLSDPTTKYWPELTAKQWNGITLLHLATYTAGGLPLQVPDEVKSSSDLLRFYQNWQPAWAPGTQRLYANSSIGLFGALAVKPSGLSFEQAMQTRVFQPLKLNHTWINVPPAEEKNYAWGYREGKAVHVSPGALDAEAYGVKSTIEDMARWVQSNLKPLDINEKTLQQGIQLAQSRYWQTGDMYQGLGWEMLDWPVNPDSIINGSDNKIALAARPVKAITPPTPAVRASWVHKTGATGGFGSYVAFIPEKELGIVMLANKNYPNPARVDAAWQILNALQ
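AmpC (5.3 nM in the dispensed reagent) in 20 mM phosphate pH 7.0 with 0.01% (detergent screen) or 0.0001% Triton X-100 was preincubated with compounds for 15 min at room temperature. Nitrocefin was then added from an 800 uM solution, and hydrolysis was followed at 480 nm.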
Pf growth 96h: Primary qHTS for delayed death inhibitors of the malarial parasite plastid, 96 hour incubation; P. falciparum luciferase reporter growth, 96 h; Potency, µM (doses to about 28.7 µM), inactives show top-dose activity change, negative = inhibition, usual class: inhibitors; hit rate 6.9% among 320,000; further: on the % scale 0 is the no-effect control and ±100 the full control effect
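Parasite growth measured via integrated firefly luciferase reporter in P. falciparum. Infected erythrocytes at 2% hematocrit, 0.05% parasitemia final were treated 96 hours at 37 C under 5% CO2, and luminescence was read.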
AmpC no deterg: qHTS Inhibitors of AmpC Beta-Lactamase (assay without detergent) | hit rate 0.52% among 330,000 | P00811 | Potency, µM (series often up to 57.1 µM), for inactives: top-dose activity change, negative = inhibition, actives largely listed as inhibitors | AmpC nitrocefin hydrolysis, absorbance 480 nm, 0.0001% Triton;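 further: plate controls were no compound for no effect and no enzyme for full effect; nearly all actives have a fitted effect of over 20% in size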
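AmpC (5.3 nM in the dispensed reagent) in 20 mM phosphate pH 7.0 with 0.01% (detergent screen) or 0.0001% Triton X-100 was preincubated with compounds for 15 min at room temperature. Nitrocefin was then added from an 800 uM solution, and hydrolysis was followed at 480 nm.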
SARS PLP yeast: qHTS of Yeast-based Assay for SARS-CoV PLP; S. cerevisiae expressing SARS-CoV PLpro, growth rescue; hit rate 0.19% among 330,000; AID 485353, 2010; Potency, µM (top dose mostly 32.9 µM), for inactives: at the top dose activity, positive = growth rescue, hits mostly activators; calls by dose curve; further: 0% is about no effect; nearly all actives have a fitted effect of over 55% in size
Pf growth 48h: Primary qHTS for delayed death inhibitors of the malarial parasite plastid, 48 hour incubation; P. falciparum luciferase growth in erythrocytes, 48 h; Potency, µM (titrated, usually from 28.7 µM), for the others: at the highest dose activity change, negative = inhibition, actives largely listed as inhibitors; hit rate 5.9% among 310,000; AID 504832, 2011; further: on the % scale 0 is the no-effect control and ±100 the full control effect
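Parasite viability was followed by luminescence of a genomically integrated firefly luciferase. Cultures held 0.1% parasitemia at 2% hematocrit (final), incubated under 5% CO2 at 37 C.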
Numbers without * were called inactive; ? = inconclusive; · = no result shown; [ ] = dose if it differs, or a comment. This is a sample that favours compounds with a hit; in the whole collection about 12% have one here. Unless noted, the call rests on the fitted dose curve; in most records, active means well fitted curve in the direction sought with a large enough effect; inconclusive means small, poorly fitted or top-dose-only effect, or another doubt; inactive means no such curve, though single readings can be large; an effect the other way counts as inactive or inconclusive. Potency means the concentration at half of the fitted maximal effect.

SMILES	Sm TGR block	AmpC detergent	Pf growth 96h	AmpC no deterg	SARS PLP yeast	Pf growth 48h
CC(C)(C)NC(=O)c1ccc2c(c1)C1C3CCC(C3)C1C(c1ccccc1)N2 (stereo not drawn)	2.7%	?	18.2%	-25.0%	-25.9%	?
CCc1ccc(C(=O)NCc2cnn(C)c2)s1	4.9%	-12.9%	4.4%	-11.6%	0.1%	14.1%[5.75 µM]
Cc1cc(N/N=C/c2ccc(O)cc2O)nc(-c2ccccc2O)n1	-7.3%	-10.3%	?	?	8.3%	2.62µM*
COc1ccc(CN2CCNC(=O)C2CC(=O)NC2CCC2)c(OC)c1 (stereo not drawn)	-66.1%	-12.8%	14.7µM*	-6.6%	-5.9%	6.7%
CCOc1cc2c(cc1OCC)-n1cccc1C(c1cc(OC)ccc1F)NC2 (stereo not drawn)	-8.3%	-7.7%	2.94µM*	90.1%	-3.6%	?
COc1ccc(C)cc1NC(=O)C1CCN(C(=O)Cc2ccccc2)CC1	9.1%	5.8%	18.4%	48.8%	1.0%	?
CCOc1cc2c(cc1OCC)-n1cccc1C(c1cccc(F)c1)NC2 (stereo not drawn)	-7.1%	-8.9%	9.28µM*	57.8%	-3.7%	13.1µM*
COc1ccccc1-c1cc(C(=O)N2CCc3ccccc3C2)c2ccccc2n1	-3.0%	0.5%	?	-1.3%	-6.4%	?
CCC1(c2ccccc2)NC(=O)N(CC(=O)Nc2cc(S(=O)(=O)N3CCCCCC3)ccc2OC)C1=O (stereo not drawn)	-26.9%	6.9%	7.38µM*	-3.7%	0.8%	9.28µM*
Cc1ccc(C)n1-c1c(C(=O)NCCCN2CCN(c3ccc(F)cc3)CC2)sc2ncccc12	0.2%	20.6%	·	·	·	·
Cc1n[nH]c(C)c1CCN(C)Cc1cn(C)nc1-c1ccc2c(c1)OCCO2	?	-2.1%	1.31µM*	-11.6%	1.6%	28.4%
Cc1ccc(-c2cc(N)nc(-c3ccccc3)c2)cc1	-5.1%	-5.1%	-21.3%	-36.9%	-4.9%	-14.8%
COc1ccc(Oc2nc3c(c(=O)n(Cc4ccccc4Cl)c(=O)n3C)n2C)cc1	-1.2%	23.8%	·	·	·	·
CCC1(c2ccccc2)ON(c2c(Br)cccc2Br)C1=O (stereo not drawn)	0.4%	5.4%	0.415µM*	-18.0%	4.7%	0.415µM*
CC(C)(C)c1ccc(/C=N/NC(=S)NC2CCCCC2)cc1	2.8%	?	?	-42.2%	20µM*	?
Cc1ccc(S(=O)(=O)CCSc2nc(C)cc(C(F)(F)F)c2C#N)cc1	-15.6%	-0.4%	72.5%	-22.1%	-24.8%	?
CN(C)S(=O)(=O)c1ccc2c(c1)C(=NO)c1cc(S(=O)(=O)N(C)C)ccc1-2	9.1%	0.8%	2.62µM*	-0.3%	0.8%	-22.2%
O=C(Cn1cnc([N+](=O)[O-])c1)Nc1cc(Oc2ccc(Cl)cc2Cl)cc([N+](=O)[O-])c1	-3.3%	6.7%	-18.4%	-21.1%	24.2%	13.1µM*
CCOc1ccc(-c2cc(C)[n+](CCc3ccc(OC)c(OC)c3)c(-c3ccc(OCC)cc3)c2)cc1	2.9%	0.3%	?	175.7%	-4.3%	?
O=C(c1cnn2c(C(F)(F)F)cc(-c3cccs3)nc12)N1CCN(Cc2ccccc2)CC1	-27.0%	?	?	177.9%	-39.2%	2.33µM*
COc1cc(-c2nc3c[n+](CC(=O)c4ccccc4)ccc3n2C)cc(OC)c1OC	-5.1%	-12.5%	-12.6%	-8.9%	0.9%	7.38µM*
COc1ccc(CNC(=O)c2ccc(S(=O)(=O)N3CCOCC3)cc2)cc1	0.4%	-11.8%	?	-17.3%	-0.1%	-24.7%
Cc1ccc2c(c1)S/C(=C/c1ccc[n+](C)c1)N2CCO	-3.1%	?	6.2%	-18.6%	-6.0%	?
CCN(CC)CCNC(=O)Cc1nn(CC)c(=O)c2ccccc12	2.3%	-15.2%	·	-22.1%	-3.0%	20.6%
O=C(Nc1ccc2oc(-c3ccncc3)nc2c1)c1ccc([N+](=O)[O-])o1	-12.8%	-13.3%	?	-18.2%	-10.2%	6.57µM*
Cc1oc(-c2cccs2)nc1CS(=O)CC(=O)NCCCOC(C)C (stereo not drawn)	14.1µM*	-11.1%	1.5%	0.6%	-9.2%	6.4%
Cc1ccc(C(=O)NCC(c2ccco2)S(=O)(=O)c2ccc(Cl)cc2)cc1C (stereo not drawn)	11.2µM*	-1.4%	·	·	·	·
Cc1ccc(NC(=O)C(=O)NCC(c2ccc3c(c2)OCO3)N2CCOCC2)cc1C (stereo not drawn)	16.5%	1.1%	·	·	·	·
